Only a selection was taken, and the strongest signals are over-represented in it overall.
What was measured:
Assay in all cases: glycan array binding signal (z-score within array); higher = stronger binding
Conditions in all cases: glycan notation: IUPAC condensed, linker removed
[1] = molecular target: Fuc(a1-2)Gal(b1-3)GalNAc(b1-3)Gal
Procedure, shortened: (§1)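 Glycan array data were curated from 3228 arrays in the Consortium for Functional Glycomics database and kept only where the protein sequence was available. Glycan names were converted to IUPAC-condensed notation, and columns mapping to the same glycan were averaged. The binding signal is a within-array Z-score, averaged across arrays of the same protein sequence at different concentrations or buffers and across linkers. Negative Z-scores can be read as non-binding.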

[2] = molecular target: Fuc(a1-2)Gal(b1-3)[Fuc(a1-4)]GlcNAc
Procedure, shortened: as §1

Fuc(a1-2)Gal(b1-4)Glc = molecular target: Fuc(a1-2)Gal(b1-4)Glc
Procedure, shortened: as §1

[3] = molecular target: Fuc(a1-2)Gal(b1-4)GlcNAc(b1-3)Gal(b1-4)GlcNAc(b1-3)Gal(b1-4)GlcNAc
Procedure, shortened: as §1

[4] = molecular target: Fuc(a1-2)[Gal(a1-3)]Gal(b1-3)GlcNAc(b1-6)GalNAc
Procedure, shortened: as §1

[5] = molecular target: Fuc(a1-3)[Gal(b1-4)]Glc6S
Procedure, shortened: as §1

[6] = molecular target: Fuc(a1-3)[Gal(b1-4)]GlcNAc(b1-2)Man(a1-3)[Fuc(a1-3)[Gal(b1-4)]GlcNAc(b1-2)Man(a1-6)]Man(b1-4)GlcNAc(b1-4)[Fuc(a1-6)]GlcNAc
Procedure, shortened: as §1

[7] = molecular target: Fuc(a1-3)[Gal(b1-4)]GlcNAc(b1-6)GalNAc
Procedure, shortened: as §1

Gal(b1-3)Gal(b1-4)GlcNAc = molecular target: Gal(b1-3)Gal(b1-4)GlcNAc
Procedure, shortened: as §1

[8] = molecular target: Gal(b1-4)GlcNAc(b1-2)Man(a1-6)Man(b1-4)GlcNAc(b1-4)GlcNAc
Procedure, shortened: as §1

[9] = molecular target: Gal(b1-4)GlcNAc(b1-3)Gal(b1-4)GlcNAc(b1-2)[Gal(b1-4)GlcNAc(b1-3)Gal(b1-4)GlcNAc(b1-6)]Man(a1-6)[Gal(b1-4)GlcNAc(b1-3)Gal(b1-4)GlcNAc(b1-2)Man(a1-3)]Man(b1-4)GlcNAc(b1-4)GlcNAc
Procedure, shortened: as §1

[10] = molecular target: Gal(b1-4)GlcNAc(b1-3)Gal(b1-4)GlcNAc(b1-2)[Gal(b1-4)GlcNAc(b1-3)Gal(b1-4)GlcNAc(b1-6)]Man(a1-6)[Gal(b1-4)GlcNAc(b1-3)Gal(b1-4)GlcNAc(b1-2)Man(a1-3)]Man(b1-4)GlcNAc(b1-4)[Fuc(a1-6)]GlcNAc
Procedure, shortened: as §1

[11] = molecular target: Gal(b1-4)GlcNAc(b1-3)Gal(b1-4)GlcNAc(b1-3)Gal(b1-4)GlcNAc(b1-3)Gal(b1-4)GlcNAc(b1-3)Gal(b1-4)GlcNAc(b1-2)Man(a1-3)[Gal(b1-4)GlcNAc(b1-3)Gal(b1-4)GlcNAc(b1-3)Gal(b1-4)GlcNAc(b1-3)Gal(b1-4)GlcNAc(b1-3)Gal(b1-4)GlcNAc(b1-2)Man(a1-6)]Man(b1-4)GlcNAc(b1-4)[Fuc(a1-6)]GlcNAc
Procedure, shortened: as §1

[12] = molecular target: Gal(b1-4)GlcNAc(b1-3)Gal(b1-4)GlcNAc(b1-3)[Gal(b1-4)GlcNAc(b1-3)Gal(b1-4)GlcNAc(b1-6)]GalNAc
Procedure, shortened: as §1

[13] = molecular target: Gal3S(b1-4)[Fuc(a1-3)]GlcNAc6S
Procedure, shortened: as §1

[14] = molecular target: GalNAc(b1-4)GlcNAc(b1-2)Man(a1-3)[GalNAc(b1-4)GlcNAc(b1-2)Man(a1-6)]Man(b1-4)GlcNAc(b1-4)GlcNAc
Procedure, shortened: as §1

[15] = molecular target: GalNAc(b1-4)GlcNAc(b1-3)GalNAc(b1-4)GlcNAc
Procedure, shortened: as §1

[16] = molecular target: Glc(a1-6)Glc(a1-6)Glc(a1-6)Glc
Procedure, shortened: as §1

[17] = molecular target: GlcNAc(b1-3)Gal(b1-4)GlcNAc(b1-3)Gal(b1-4)GlcNAc(b1-3)Gal(b1-4)GlcNAc(b1-3)Gal(b1-4)GlcNAc(b1-2)Man(a1-3)[GlcNAc(b1-3)Gal(b1-4)GlcNAc(b1-3)Gal(b1-4)GlcNAc(b1-3)Gal(b1-4)GlcNAc(b1-3)Gal(b1-4)GlcNAc(b1-2)Man(a1-6)]Man(b1-4)GlcNAc(b1-4)[Fuc(a1-6)]GlcNAc
Procedure, shortened: as §1

[18] = molecular target: GlcNAc(b1-3)Gal(b1-4)GlcNAc(b1-3)GalNAc
Procedure, shortened: as §1

GlcNAc(b1-3)GalNAc = molecular target: GlcNAc(b1-3)GalNAc
Procedure, shortened: as §1

GlcNAc(b1-3)Man = molecular target: GlcNAc(b1-3)Man
Procedure, shortened: as §1

[19] = molecular target: GlcNAc(b1-3)[GlcNAc(b1-4)][GlcNAc(b1-6)]GlcNAc
Procedure, shortened: as §1

Kdn(a2-6)Gal(b1-4)GlcNAc = molecular target: Kdn(a2-6)Gal(b1-4)GlcNAc
Procedure, shortened: as §1

[20] = molecular target: Man(a1-2)Man(a1-6)[Man(a1-3)]Man(a1-6)[Man(a1-2)Man(a1-2)Man(a1-3)]Man
Procedure, shortened: as §1

[21] = molecular target: Man(a1-2)Man(a1-6)[Man(a1-3)]Man(a1-6)[Man(a1-2)Man(a1-2)Man(a1-3)]Man(b1-4)GlcNAc(b1-4)GlcNAc
Procedure, shortened: as §1

[22] = molecular target: Man(a1-3)[Man(a1-6)]Man(a1-6)[Man(a1-2)Man(a1-3)]Man(b1-4)GlcNAc(b1-4)GlcNAc
Procedure, shortened: as §1

[23] = molecular target: Man(a1-3)[Man(a1-6)]Man(a1-6)[Man(a1-3)]Man
Procedure, shortened: as §1

[24] = molecular target: Neu5Ac(a2-3)Gal(b1-3)GlcNAc
Procedure, shortened: as §1

[25] = molecular target: Neu5Ac(a2-3)Gal(b1-3)GlcNAc(b1-2)Man
Procedure, shortened: as §1

[26] = molecular target: Neu5Ac(a2-3)Gal(b1-4)GlcNAc(b1-2)Man(a1-3)[Neu5Ac(a2-3)Gal(b1-4)GlcNAc(b1-2)Man(a1-6)]Man(b1-4)GlcNAc(b1-4)GlcNAc
Procedure, shortened: as §1

[27] = molecular target: Neu5Ac(a2-3)Gal(b1-4)GlcNAc(b1-2)[Neu5Ac(a2-3)Gal(b1-4)GlcNAc(b1-6)]Man(a1-6)[Neu5Ac(a2-3)Gal(b1-4)GlcNAc(b1-2)Man(a1-3)][GlcNAc(b1-4)]Man(b1-4)GlcNAc(b1-4)GlcNAc
Procedure, shortened: as §1

[28] = molecular target: Neu5Ac(a2-3)Gal(b1-4)GlcNAc(b1-3)GalNAc
Procedure, shortened: as §1

[29] = molecular target: Neu5Ac(a2-3)Gal(b1-4)GlcNAc(b1-3)[Neu5Ac(a2-3)Gal(b1-4)GlcNAc(b1-6)]GalNAc
Procedure, shortened: as §1

[30] = molecular target: Neu5Ac(a2-3)Gal(b1-4)GlcNAc(b1-6)[Gal(b1-3)]GalNAc
Procedure, shortened: as §1

[31] = molecular target: Neu5Ac(a2-3)Gal(b1-4)[Fuc(a1-3)]GlcNAc(b1-3)Gal
Procedure, shortened: as §1

[32] = molecular target: Neu5Ac(a2-6)Gal(b1-4)GlcNAc(b1-2)Man(a1-3)[Neu5Ac(a2-6)Gal(b1-4)GlcNAc(b1-2)Man(a1-6)]Man(b1-4)GlcNAc(b1-4)GlcNAc
Procedure, shortened: as §1

[33] = molecular target: Neu5Ac(a2-6)Gal(b1-4)GlcNAc(b1-3)Gal(b1-4)GlcNAc(b1-3)Gal(b1-4)GlcNAc(b1-2)Man(a1-3)[Neu5Ac(a2-6)Gal(b1-4)GlcNAc(b1-3)Gal(b1-4)GlcNAc(b1-3)Gal(b1-4)GlcNAc(b1-2)Man(a1-6)]GalNAc
Procedure, shortened: as §1

[34] = molecular target: Neu5Ac(a2-6)Gal(b1-4)GlcNAc(b1-3)Gal(b1-4)GlcNAc(b1-3)GalNAc
Procedure, shortened: as §1

[35] = molecular target: Neu5Ac(a2-6)Gal(b1-4)GlcNAc(b1-3)Gal(b1-4)[Fuc(a1-3)]GlcNAc(b1-3)Gal(b1-4)[Fuc(a1-3)]GlcNAc
Procedure, shortened: as §1

Neu5Ac(b2-6)GalNAc = molecular target: Neu5Ac(b2-6)GalNAc
Procedure, shortened: as §1

[36] = molecular target: Neu5Gc(a2-8)Neu5Gc(a2-3)Gal(b1-4)GlcNAc
Procedure, shortened: as §1

B1: Pwp7 (Candida glabrata) (protein)
chain: MGSSHHHHHHSSGLVPRGSHMASKNPVDFPNLCQYPNLDGAVAGFDTEIYNADPSILINFSLWPILQFPKEWHKTIGRAITTQTNFKLPASDTTLFGVSIPTQNILIEFRGYFIPPKSGTYTFALYLTDDGSAMFLGNDAAFPCGNITSWSNPTNDQVSVSDYDPKKKTLTVYMVAGVAYPLRIAYYNREKGGSLTASFVDPDGLTHSDWNGYIWTLPSCDNCKYS
glycan array binding signal (z-score) [1]: -0.017
glycan array binding signal (z-score) [2]: -0.614
glycan array binding signal (z-score) (Fuc(a1-2)Gal(b1-4)Glc): -0.416
glycan array binding signal (z-score) [3]: -0.218
glycan array binding signal (z-score) [4]: 0.673
glycan array binding signal (z-score) [5]: 2.63
glycan array binding signal (z-score) [6]: -0.531
glycan array binding signal (z-score) [7]: -0.313
glycan array binding signal (z-score) (Gal(b1-3)Gal(b1-4)GlcNAc): -0.059
glycan array binding signal (z-score) [8]: 0.711
glycan array binding signal (z-score) [9]: 4.75
glycan array binding signal (z-score) [10]: 0.752
glycan array binding signal (z-score) [11]: 2.19
glycan array binding signal (z-score) [12]: 2.23
glycan array binding signal (z-score) [13]: -0.723
glycan array binding signal (z-score) [14]: 2.13
glycan array binding signal (z-score) [15]: -0.44
glycan array binding signal (z-score) [16]: 1.4
glycan array binding signal (z-score) [17]: 2.91
glycan array binding signal (z-score) [18]: 2.79
glycan array binding signal (z-score) (GlcNAc(b1-3)GalNAc): -0.079
glycan array binding signal (z-score) (GlcNAc(b1-3)Man): -0.272
glycan array binding signal (z-score) [19]: -1.58
glycan array binding signal (z-score) (Kdn(a2-6)Gal(b1-4)GlcNAc): -0.857
glycan array binding signal (z-score) [20]: -0.467
glycan array binding signal (z-score) [21]: -0.429
glycan array binding signal (z-score) [22]: -0.076
glycan array binding signal (z-score) [23]: 2.11
glycan array binding signal (z-score) [24]: -0.487
glycan array binding signal (z-score) [25]: 0.574
glycan array binding signal (z-score) [26]: 0.472
glycan array binding signal (z-score) [27]: 10.8
glycan array binding signal (z-score) [28]: -0.11
glycan array binding signal (z-score) [29]: 2.25
glycan array binding signal (z-score) [30]: -0.55
glycan array binding signal (z-score) [31]: -0.216
glycan array binding signal (z-score) [32]: 0.696
glycan array binding signal (z-score) [33]: 3.78
glycan array binding signal (z-score) [34]: 0.805
glycan array binding signal (z-score) [35]: -0.43
glycan array binding signal (z-score) (Neu5Ac(b2-6)GalNAc): -0.387
glycan array binding signal (z-score) [36]: -0.224

From the supplement of paper PMC8728848
